# GRK2 aptamer HTS = inhibitors of human GRK2 displacing RNA aptamer | bead flow cytometry, FAM-aptamer displacement from GRK2 | inhibition of aptamer binding, % at 10 µM | 330,000 compounds, 0.59% hits | AID 488847;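 active = inhibition of aptamer binding above 40%, roughly 3 SD of noise, on plates passing a quality check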;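 note: median bead fluorescence of bound FAM aptamer so fluorescent compounds give negative values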
# Rtt109 HAT inh = inhibitors of Candida albicans Rtt109/Vps75 histone acetyltransferase | purified Rtt109/Vps75, ThioGlo CoA-SH fluorescence, 4 h | Q5AAJ8 | inhibition, % at 34.9 µM | 330,000 compounds, 0.16% hits;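 active = inhibition of at least 50% in every replicate; inconclusive = best replicate reaches 50% inhibition but some replicates fall short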
# ALR inh = blocks human ALR sulfhydryl oxidase activity | P55789 | purified ALR, DTT oxidation, H2O2 HRP-luminol luminescence | inhibition, % (no concentration beside the values) | 290,000 compounds, 3.8% hits | AID 485317;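 active = mean replicate inhibition above about 79%, with every replicate also reaching it, limit read from the data; inconclusive = only one of the two criteria met; inactive = mean below limit and not every replicate reaching it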
# Rce1 inhib = yeast Ras-converting enzyme inhibition; Q03530; yeast membranes, quenched prenylated peptide cleavage fluorescence; calls only; 290,000 compounds, 0.27% hits; AID 2563;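 active = fall in fluorescence gain of 50% or more versus controls, with final raw signal at or below 3038400; inconclusive = same 50% fall but final raw signal above 3038400; inactive = fall in fluorescence gain under 50%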;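 note: plate controls were neutral control wells for no effect and wells lacking membranes for full effect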
# Target sequence (Q03530 whole entry, looked up): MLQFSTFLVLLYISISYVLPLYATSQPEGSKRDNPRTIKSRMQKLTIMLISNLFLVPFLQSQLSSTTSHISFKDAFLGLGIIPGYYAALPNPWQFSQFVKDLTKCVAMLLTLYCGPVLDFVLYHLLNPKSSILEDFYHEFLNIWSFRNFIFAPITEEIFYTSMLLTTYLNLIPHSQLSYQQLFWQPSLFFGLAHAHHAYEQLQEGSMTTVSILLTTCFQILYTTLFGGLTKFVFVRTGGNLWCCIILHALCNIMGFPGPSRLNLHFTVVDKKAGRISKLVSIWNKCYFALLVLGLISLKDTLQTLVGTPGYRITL
# Efflux pump inh = blocks antifungal efflux pumps in multiplex yeast assay | AID 485275 | 330,000 compounds, 0.44% hits | inhibition, % at 10 µM | S. cerevisiae Candida pump triplex, Nile Red efflux;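 active = plate passing quality check with inhibition over a set limit, or well fluorescence over plate mean plus 4 SD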;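 note: Nile Red retained in pooled yeast measured as flow cytometry median fluorescence; 0% = buffer negative control and 100% = Enniatin B positive control; higher means more Nile Red kept so more efflux inhibition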
# HDAC3 inhib = inhibitors of human histone deacetylase 3; O15379; recombinant HDAC3, fluorogenic peptide/trypsin coupled, fluorescence; inhibition, % at 8.3 µM; 320,000 compounds, 0.15% hits; AID 2718; in the data active = inhibition above about 26%, passing the limit was not always enough; inconclusive = no clear call, values can overlap the other calls
# * hit, by the source's call; i = inactive; ? = inconclusive; . = no result shown; + = active, no number. Hits are enriched below; roughly 4.5% of the tested compounds scored in any of these assays.
SMILES,GRK2 aptamer HTS,Rtt109 HAT inh,ALR inh,Rce1 inhib,Efflux pump inh,HDAC3 inhib
Oc1cccc(/C=N/n2c(C3CCCCC3)n[nH]c2=S)c1,1.0,2.9,12.6,i,-0.1,2.2
CC(C)Oc1ccc(C(=O)Nc2ccccc2N2CCCC2)cc1,0.0,-0.3,98.1*,i,0.1,?
COc1ccc(OCC(O)CNC(=O)Nc2cccc3ccccc23)cc1 (stereo not drawn),0.0,1.5,-10.9,i,0.0,0.1
Cc1cc(C)c(C(=O)CSc2nnc(C)c(=O)[nH]2)cc1C,0.0,.,94.6*,i,-0.1,0.0
COc1ccc(N2CCC(CNC(=O)Nc3ccc(OC)cc3OC)C2)cc1 (stereo not drawn),1.0,5.0,85.1*,i,0.1,10.9
O=C(CSc1n[nH]c(-c2ccccc2)n1)c1ccccc1,4.0,-2.0,97.2*,i,-0.3,-13.4
Cc1ccc(/C=C2\SC(=S)N(CCC(=O)NNC(=O)c3ccc(O)cc3)C2=O)cc1,6.0,-4.6,0.8,i,0.1,-3.5
CN(C)C(=S)Nc1ccc(N2CCOCC2)cc1,1.0,0.9,99.0*,i,0.1,1.9
CC#CCCCC(=O)Nc1cccc(C(=O)O)c1,5.0,4.8,89.9*,i,0.2,-4.5
CCCCN(C(=O)c1cc(CC)c(C)s1)c1c(N)n(CCC)c(=O)[nH]c1=O,2.0,-1.6,-1.0,i,-0.4,0.2
N#Cc1nc(-c2ccco2)oc1N1CCN(C(c2ccccc2)c2ccccc2)CC1,3.0,35.3,-3.9,+,-0.1,-9.4
O=C1CN(C(=O)CSc2nnnn2C2CC2)c2ccccc2N1,0.0,-4.0,-3.3,.,0.0,0.9
CCn1c(SCCC(=O)O)nnc1-c1cccnc1,3.0,9.2,-23.4,i,0.1,5.1
O=C(Nc1ccc(S(=O)(=O)N2CCCC2)cc1)C1CC(=O)N(c2ccc(F)cc2)C1 (stereo not drawn),0.0,1.2,.,i,-0.1,-0.1
COC(=O)CCCC(=O)OC,0.0,-7.5,.,.,-0.1,.
CCN1CCN(c2cc(C)c3cc(NC(=O)CCC(=O)N4CCN(c5ccccc5)CC4)ccc3n2)CC1,0.0,1.7,91.4*,i,-0.1,-6.7
CCOC(=O)N1CCN(C(=O)CSCc2nc(-c3ccccc3C)oc2C)CC1,0.0,-2.4,98.8*,i,0.1,4.9
CN(C)/N=C/c1ccc(Sc2ccccc2[N+](=O)[O-])o1,0.0,16.7,92.0*,i,0.3,-4.5
C/C(=N\NC(=O)CCCOc1ccc(Cl)cc1C)c1ccc(C)o1,90.0*,4.5,1.0,i,-0.1,4.1
O=C(NNC(=S)Nc1ccc(C(=O)O)c(O)c1)c1ccncc1,.,4.6,.,.,.,.
COc1ccc(OCc2csc(N)n2)cc1,4.0,1.2,-3.0,i,-0.1,-4.2
Cc1ccc(Nc2c(-c3ccc(C)o3)nc3ncccn23)cc1,0.0,9.5,.,i,0.2,4.8
NC(=O)C1=C[C@H](c2ccccc2)C[C@H](OCc2ccc(CO)cc2)O1,1.0,-2.0,.,i,0.1,28.1*
COC(=O)Cc1c(C)nc2nc(NCc3cccc([N+](=O)[O-])c3)[nH]n2c1=O,1.0,2.9,88.9*,i,-0.2,-1.8
CCOc1cccc(/C=C(/C#N)c2nc3ccccc3[nH]2)c1OCC(=O)O,5.0,1.9,97.8*,i,0.0,?
SMILES,GRK2 aptamer HTS,Rtt109 HAT inh,ALR inh,Rce1 inhib,Efflux pump inh,HDAC3 inhib
CC(OC(=O)COc1ccc(C#N)cc1)C(=O)Nc1ccc(Cl)cn1 (stereo not drawn),2.0,-1.9,0.6,i,-0.1,7.9
[O-]/C(=C(\C(=S)Nc1ccccc1F)[n+]1ccccc1)c1ccc(-c2ccccc2)cc1,1.0,-0.6,7.0,i,-0.1,2.9
O=C(CSc1nnc(SCc2ccc(Cl)cc2)s1)N/N=C/c1ccccc1C(=O)O,1.0,8.9,.,i,0.1,-2.3
CCOC(=O)Cn1nnc(-c2cc(OC)c(OC)c(OC)c2)n1,0.0,-4.2,-32.7,i,0.1,3.1
COc1cc(C(=O)N2CCN(C(=O)c3cc(-c4ccccc4)n[nH]3)CC2)cc(OC)c1OC,1.0,-1.9,1.7,i,-0.1,-2.2
CC1(C)Nc2ccc(O)cc2-c2c1ssc2=S,2.0,-12.7,99.0*,i,0.0,0.5
Cc1ccnc(NC(=O)c2ccc(OCc3c(C)noc3C)cc2)c1,.,-1.1,.,.,.,.
O=C(CSc1nccn(-c2ccc(Br)cc2)c1=O)NCc1ccccc1,0.0,0.1,.,i,0.0,.
